Bioassay records deposited in PubChem by Broad Institute.
DUX4 txn inh – DUX4-mediated transcription inhibition. 293T-iDUX4 ZSCAN4-Gaussia luciferase reporter, 24 h; stronger effect = lower value. activity change, negative = inhibition, % (concentration not given with the values). hit rate 0.8% among 37,000. AID 1224904;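 active = mean inhibition of at least 10% in the main channel, exceeding the control channel by a set limit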;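 note: 0% = median of neutral control wells and -100% = median of positive control wells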
Starred values were filed as active, the others as inactive; ! = not active in a repeat. The entries come from a sample that favours hits as a whole.

SMILES | DUX4 txn inh
COc1ccc2c3c([nH]c2c1)[C@H](CO)N(Cc1nccs1)CC31CCN(Cc2nccs2)CC1 | 2
C/C=C/c1ccc([C@@H]2[C@@H](CO)N3CCCCN(C(=O)Nc4ccc(OC)cc4)C[C@@H]23)cc1 | -27*
Cc1cccc(-c2ccc([C@@H]3[C@@H](CO)N4CCCCN(CCC(F)(F)F)C[C@H]34)cc2)c1 | 14
CCC(=O)N1CCC2(CC1)CN(Cc1ccc3c(c1)OCO3)[C@@H](CO)c1c2c2ccc(OC)cc2n1C | -8
CCCC#Cc1ccc([C@H]2[C@H]3CN(S(=O)(=O)Cc4ccccc4)CCCCN3[C@H]2CO)cc1 | 11
COc1ccc(NC(=O)N2C[C@@H]3N[C@H](C2)C3c2ccc(-c3ccncc3)cc2)cc1 (stereo partly specified) | 8
O=C(CN1CCOCC1)N1CCCCN2[C@H](CO)[C@@H](c3ccc(C#Cc4ccccc4F)cc3)[C@H]2C1 | -7
O=C(c1cccc(F)c1)N1CCCCN2[C@H](C1)[C@@H](c1ccc(/C=C/c3ccccc3)cc1)[C@@H]2CO | -41*
COc1ccc2c3c([nH]c2c1)[C@H](CO)N(Cc1cc(F)ccc1F)CC31CCN(C(=O)CN(C)C)CC1 | -9
CCCC(=O)N1CCC2(CC1)CN(Cc1ccc(Cl)cc1)[C@H](CO)c1[nH]c3cc(OC)ccc3c12 | -63*
O=C(C[C@H]1C[C@@H]2c3cc(NC(=O)CC4CC4)ccc3O[C@@H]2[C@@H](CO)O1)NCCc1ccccc1 | -3
CCCC(=O)N1CCC2(CC1)CN(Cc1ccncc1)[C@@H](CO)c1[nH]c3cc(OC)ccc3c12 | 2
CN(C)CCCNC(=O)[C@@H]1[C@@H](CO)[C@@H]2Cn3c(cccc3=O)[C@@H]2N1C(=O)Nc1ccccc1 | -4
COc1ccc(C#Cc2ccc([C@@H]3[C@@H](CO)N4CCCCN(Cc5ccncc5)C[C@@H]34)cc2)cc1 | -45*
COc1ccc2c3c([nH]c2c1)[C@H](CO)N(C(=O)c1cccnc1)CC31CN(C(=O)NC(C)C)C1 | 5
O=C(c1cccnc1)N1CC2(C1)[C@@H](c1ccccc1)[C@H](CO)N2C(=O)c1cccnc1 | 15
COc1ccc(C#Cc2ccc([C@H]3[C@H]4CN(C(=O)Nc5ccccc5F)CCCCN4[C@H]3CO)cc2)cc1 | -6
CS(=O)(=O)N1CCCCN2[C@H](CO)[C@H](c3ccc(-c4cccc(C#N)c4)cc3)[C@@H]2C1 | 14
COc1ccc(S(=O)(=O)N2CCCCN3[C@H](CO)[C@@H](c4ccc(C#CC(C)C)cc4)[C@@H]3C2)cc1 | 1
CCCN(C)C[C@H]1OCCCC[C@@H](C)Oc2ccc(NC(=O)c3ccncc3)cc2C(=O)N([C@@H](C)CO)C[C@H]1C | -2
Cc1ccccc1S(=O)(=O)N1CCCCN2[C@@H](CO)[C@@H](c3ccc(-c4cccnc4)cc3)[C@@H]2C1 | 0
O=C(C[C@H]1C[C@H]2c3cc(NC(=O)Cc4ccncc4)ccc3O[C@H]2[C@H](CO)O1)NCCc1ccccc1 | -21*
COc1ccc2c3c([nH]c2c1)[C@@H](CO)N(Cc1nccs1)CC31CCN(Cc2cncnc2)CC1 | 6
Cc1cccc(-c2ccc([C@@H]3[C@H](CO)N4CCCCN(S(=O)(=O)c5ccccc5F)C[C@@H]34)cc2)c1 | -5
CCC(=O)N1CC2(CCN(S(C)(=O)=O)CC2)c2c(n(C)c3cc(OC)ccc23)[C@H]1CO | 15
SMILES | DUX4 txn inh
O=C(Nc1ccccc1F)N1CCCCN2[C@H](CO)[C@H](c3ccc(C#Cc4cccnc4)cc3)[C@H]2C1 | -36*
COc1ccc2c3c([nH]c2c1)[C@H](CO)N(C)CC31CN(C(=O)c2ccccc2F)C1 | -7
CC=Cc1ccc2n(c1=O)C[C@H]1[C@H](CO)[C@@H](C(=O)N3CCc4ccccc4C3)[C@@H]2N1Cc1ccncc1 (mixture of isomers) | -1
COCC(=O)N1CC2(C1)[C@@H](c1ccc(-c3ccccc3)cc1)[C@H](CO)N2C(C)=O | 10
Cc1ccccc1S(=O)(=O)N1CCCCN2[C@H](C1)[C@H](c1ccc(-c3cccc(F)c3)cc1)[C@@H]2CO | -19*
O=C(C[C@H]1C[C@H]2c3cc(NC(=O)Nc4ccc(C(F)(F)F)cc4)ccc3O[C@H]2[C@@H](CO)O1)NCc1ccc(Cl)cc1 | -4
COc1ccc(NC(=O)N2CCCCN3[C@H](CO)[C@@H](c4ccc(C#CCC(C)C)cc4)[C@@H]3C2)cc1 | -17*
O=C(c1ccccc1)N1CC(=O)N2[C@@H](CO)[C@H](c3ccc(/C=C/c4ccccc4)cc3)[C@@H]2C1 | 2
CCC(=O)N1CCCCN2[C@@H](CO)[C@H](c3ccc(/C=C/c4ccccc4)cc3)[C@@H]2C1 | -16*
C[C@@H]1CN([C@H](C)CO)C(=O)CCCn2nncc2CO[C@@H]1CN(C)Cc1ccncc1 | 5
OC[C@H]1[C@@H](c2ccc(-c3cccc(F)c3)cc2)[C@@H]2CN(Cc3cncnc3)CCCCN12 | 14
OC[C@@H]1[C@H](c2ccc(C#Cc3cccnc3)cc2)[C@H]2CN(Cc3ccccc3F)CCCCN12 | -57*
C[C@H](CO)N1C[C@H](C)[C@H](CN(C)Cc2cccc3c2OCCCO3)OCc2ccccc2-c2ccccc2C1=O | -1
COc1ccc2c3c(n(C)c2c1)[C@@H](CO)N(C(=O)CN1CCOCC1)CC31CCN(C(=O)CC2CC2)CC1 | 11
O=C(c1ccccc1)N1CC[C@@H]2[C@H](CO)Nc3ccc(C#Cc4cccc(F)c4)cc3[C@@H]21 | -40*
CN(C)C(=O)c1ccc(-c2ccc(C3[C@@H]4CN(Cc5cccnc5)C[C@H]3N4)cc2)cc1 (stereo partly specified) | 4
CCC(=O)N1CCCCN2[C@@H](CO)[C@@H](c3ccc(-c4cccc(C#N)c4)cc3)[C@@H]2C1 | 15
OC[C@@H]1[C@@H](c2ccc(C#Cc3ccccc3F)cc2)[C@H]2CN(Cc3cncnc3)CCCCN12 | 0
COCCNC(=O)C[C@H]1C[C@H]2c3cc(NC(=O)Nc4ccccc4F)ccc3O[C@H]2[C@H](CO)O1 | -3
COc1ccc(NC(=O)Nc2ccc3c(c2)[C@@H]2C[C@@H](CC(=O)N[C@@H](C)c4ccccc4)O[C@H](CO)[C@@H]2O3)cc1 | 4
O=C1NCCOCn2nncc2CC[C@H]1Cc1ccc(Cl)cc1 | 0
COc1ccc2c3c([nH]c2c1)[C@@H](CO)N(C(=O)Nc1ccccc1F)CC31CCN(C(=O)C2CC2)CC1 | 13
CCCC#Cc1ccc([C@H]2[C@H](CO)N3CCCCN(CC4CCOCC4)C[C@@H]23)cc1 | 12
COc1ccc(S(=O)(=O)N2CCCCN3[C@H](C2)[C@H](c2ccc(C#CC(C)C)cc2)[C@@H]3CO)cc1 | 8
CCS(=O)(=O)N1CC2(CN(Cc3ccc4c(c3)OCO4)[C@@H](CO)c3[nH]c4cc(OC)ccc4c32)C1 | -8
CN(C)CCCNC(=O)[C@@H]1[C@@H](CO)[C@@H]2Cn3c(ccc(-c4ccncc4)c3=O)[C@H]1N2C(=O)C1CC1 | 8
CCC(=O)N1CC2(CN[C@H](CO)c3c2c2ccc(OC)cc2n3C)C1 | 13
CN(C)C(=O)c1ccc(-c2ccc([C@H]3[C@H]4CN(CCC(F)(F)F)CCCCN4[C@H]3CO)cc2)cc1 | 8
COc1ccc(C#Cc2ccc([C@@H]3[C@H]4CN(Cc5ccncc5)CCCCN4[C@H]3CO)cc2)cc1 | -36*
